Source: PubChem (National Center for Advancing Translational Sciences (NCATS))
Compounds with a hit are over-represented: about 20% of the library has one in this group of screens.
Cycloheximide cs: affects cycloheximide protein synthesis inhibition readout, counter-screen; max response, %; actives 12% (n = 300,000); cell reporter, cycloheximide protein synthesis inhibition counterscreen; AID 2314; in the data active means max response mostly above about 13%, no sharp cut-off; inactive means mostly below about 14%; further: read at 38.3 µM for the half of the compounds with a filed dose
HCMV inh: inhibitors of human cytomegalovirus; HFF cells, HCMV-luciferase reporter, 72 h; active compounds read low; activity change, negative = inhibition, % at 57.5 µM; actives 4.5% (n = 410,000); AID 1259415; in the data active means activity change below about -60%; inconclusive means no clear call, values can overlap the other calls; inactive means above about -39%
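After 16 h attachment at 37C, HFF cells received test compound and HCMV-luciferase (1 PFU/cell); reporter luminescence read 72 h later, data normalized against buffer-only and known inhibitor Salinomycin.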
Pf growth 48h: P. falciparum growth inhibition at 48 hours (one generation). Potency, µM (titrated, usually from 28.7 µM), hits mostly inhibitors. P. falciparum luciferase growth in erythrocytes, 48 h. actives 5.9% (n = 310,000). AID 504832
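Erythrocytes infected with P. falciparum carrying an integrated firefly luciferase reporter (2% hematocrit, 0.1% parasitemia final) were exposed to compounds in RPMI 1640 with 0.5% Albumax at 37 C, 5% CO2. Growth inhibition was scored as reduced luminescence.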
Pf growth 96h: inhibits malaria parasite growth, 96 h; P. falciparum luciferase reporter growth, 96 h; Potency, µM (titrated, usually from 28.7 µM), usual class: inhibitors; actives 6.9% (n = 320,000); AID 504834
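Plates of compound plus infected erythrocytes (2% hematocrit, 0.05% parasitemia final) incubate 96 hours, 37 C, 5% CO2. Detection reagent added; reduced luminescence from the parasites' luciferase reporter flags inhibition.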
Shiga toxin inh: inhibitors of Shiga toxin in Vero cells; Vero cells, Shiga toxin protein synthesis inhibition reporter; inhibition, % at 38.7 µM; actives 9.2% (n = 290,000); AID 2315; in the data active means inhibition mostly above about 28%, no sharp cut-off; inactive means mostly below about 43%
Of the large screens only hits and unclear results are named; the others gave an inactive call. Unless noted, the call rests on the fitted dose curve; in most records, active means well fitted inhibition curve with a large enough effect; inconclusive means small, poorly fitted or top-dose-only effect, or another doubt; inactive means no such curve, though single readings can be large or run the other way.

Cc1cccc(-c2noc(-c3ccccc3C(=O)NCC3CCCO3)n2)c1 (configuration not stated)	Cycloheximide cs 63, Shiga toxin inh 143
CCC(=O)Nc1cccc(C(=O)Nc2nccs2)c1	none
COc1ccc2c(c1)C(=O)CC(c1ccccc1F)O2 (configuration not stated)	Cycloheximide cs 13, Shiga toxin inh 36
COc1ccc(S(=O)(=O)N2CCOCC2)cc1NC(=O)COc1ccc2ccc(=O)oc2c1	none (no result: Cycloheximide cs, Pf growth 48h, Pf growth 96h, Shiga toxin inh)
CC(=O)N(Cc1ccco1)c1nc(C(=O)Nc2ccc(Cl)cc2)c(C)s1	Cycloheximide cs 46, Shiga toxin inh 95
COc1cccc(N2CCN(C(=O)CCc3c(C)nc4c(c3C)c(=O)n(C)c(=O)n4C)CC2)c1	none (no result: Cycloheximide cs, Pf growth 48h, Pf growth 96h, Shiga toxin inh)
COc1ccc(-c2cc(=O)oc3c(C)c(OC(C)C(C)=O)ccc23)cc1 (configuration not stated)	none
O=C1CCCC(O)=C1C=Nc1cccc(C(F)(F)F)c1	none
Cc1ccc2c(c1)sc(=NC(=O)c1cccs1)n2C	HCMV inh inconclusive
COC(=O)[C@H]1[C@H](CO)[C@H]2Cn3c(cccc3=O)[C@@H]1N2C(=O)c1ccccn1	none (no result: Cycloheximide cs, Pf growth 48h, Pf growth 96h, Shiga toxin inh)
Cc1csc(Nc2cccc3ccccc23)n1	Cycloheximide cs 21
CCOC(=O)c1c(NC(=O)C(=O)N/N=C/c2ccccc2O)sc2c1CCCCC2	Pf growth 48h 0.66µM, Pf growth 96h 0.93µM
Cc1cc(S(=O)(=O)N2CCOCC2)ccc1OCC(=O)NCc1ccco1	none
S=c1[nH]nc(-c2ccc3ccccc3n2)o1	none (no result: Pf growth 48h)
COc1cccc(NC(=O)c2cc3cccc(OC)c3o/c2=N\O)c1	Cycloheximide cs 81, Shiga toxin inh 109 (no result: HCMV inh)
O=C(Cc1ccccc1F)Nc1nc(-c2cccs2)cs1	Cycloheximide cs 37, Pf growth 96h inconclusive, Shiga toxin inh 50
Cc1noc(/C=C/c2cccs2)c1S(=O)(=O)N1CCC(C(=O)NCCCN2CCCC(C)C2)CC1 (configuration not stated)	Pf growth 48h inconclusive
Cc1ccccc1NC(=O)c1ccc(N/N=C/c2ccccc2O)c([N+](=O)[O-])c1	HCMV inh -84
CNC(=S)N1CCN(c2nc(-c3cccc(OC)c3)cs2)CC1	Cycloheximide cs 9.9, Pf growth 96h 11.7µM
CC1CCCN(CCCN2C(=O)C3C(C(=O)Nc4ccc(Cl)cc4)C4C=CC3(O4)C2C(=O)NC2CCCCC2)C1 (configuration not stated)	Pf growth 48h inconclusive
CCOC(=O)CSc1nc(CC)nc2ccccc12	none
Cc1ccc(-c2cc(C(=O)NCc3ccco3)no2)cc1	Cycloheximide cs 28, Shiga toxin inh 43
COCCNc1nc(-c2cc(C)c(C)cc2C)cs1	Cycloheximide cs 20, Pf growth 48h inconclusive, Pf growth 96h inconclusive, Shiga toxin inh 73
Cc1ccc(Oc2cc(NC(=O)CCCn3nc([N+](=O)[O-])cc3C)cc([N+](=O)[O-])c2)cc1	none
CCOC(=O)[C@H]1[C@H]2COc3ccc(Cl)cc3[C@@H]2N2C(=O)c3cc(Cl)ccc3NC(=O)[C@@]12C	Pf growth 48h inconclusive, Pf growth 96h 10µM (no result: Cycloheximide cs, Shiga toxin inh)
CSc1ccc(OC2(C)CCN(Cc3cc4ccccc4o3)C2)cc1 (configuration not stated)	none (no result: Cycloheximide cs, Pf growth 48h, Pf growth 96h, Shiga toxin inh)
COc1ccc(NCc2nnc(SCC(=O)c3ccc(OC)cc3)n2C)cc1	Cycloheximide cs 34, Pf growth 48h inconclusive
Cc1ccc(NC(=O)c2ccc(Nc3c([N+](=O)[O-])cc([N+](=O)[O-])cc3[N+](=O)[O-])cc2)cc1	HCMV inh -94, Pf growth 48h 5.2µM
CNC(=S)N1CCC(c2nc3ccccc3s2)CC1	Cycloheximide cs 28
CCN(CC)c1cc(C)c2cc(NC(=O)c3cc(OC)cc(OC)c3)ccc2n1	HCMV inh -85 (no result: Cycloheximide cs, Pf growth 48h, Pf growth 96h, Shiga toxin inh)
O=C(Nc1cccc(O)c1)c1ccc(NC(=O)c2cccs2)cc1	Cycloheximide cs 74, Shiga toxin inh 130
CNc1oc(-c2ccccc2)nc1S(=O)(=O)c1ccc(C)cc1	Pf growth 96h inconclusive
CCC(C)(C)n1nnnc1C(c1cccnc1)N1CCCC(C)C1 (configuration not stated)	Pf growth 48h inconclusive
CCOC(=O)c1cc(/C(C)=N/OC(=O)c2ccc(C(C)(C)C)cc2)on1	none
CCOc1ccccc1NC(=O)COC(=O)/C=C/c1cccs1	none (no result: Cycloheximide cs, Pf growth 48h, Pf growth 96h, Shiga toxin inh)
CC(/C=N/NC(=O)c1ccccn1)=C\c1ccco1	Cycloheximide cs 32.7, Shiga toxin inh 94.3
C[C@@H]1CN([C@H](C)CO)S(=O)(=O)c2ccc(C#Cc3ccccc3)cc2O[C@H]1CN(C)C(=O)Nc1ccc2c(c1)OCO2	HCMV inh -87 (no result: Cycloheximide cs, Pf growth 48h, Pf growth 96h, Shiga toxin inh)
Cc1ccc(C)c2[nH]c(=O)c(C(c3nnnn3Cc3ccccc3)N3CCc4ccccc4C3)cc12 (configuration not stated)	Pf growth 48h 10µM (no result: Pf growth 96h)
COc1ccccc1NS(=O)(=O)c1cccc(C(=O)N/N=C/c2ccc([N+](=O)[O-])o2)c1	Pf growth 48h 1.9µM, Pf growth 96h 1.7µM (no result: Cycloheximide cs, Shiga toxin inh)
CCc1ccc(CNC(=O)C2CCN(S(=O)(=O)N3CCC(C)CC3)CC2)cc1	none
CCOC(=O)N1CCN(C(=O)c2ccc3c(c2)N=C(C)c2cc(Cl)ccc2S3)CC1	HCMV inh inconclusive, Pf growth 48h 9.28µM, Pf growth 96h inconclusive
CCOC(=O)Cc1nnc(Nc2ccc(C)cc2C)c2ccccc12	HCMV inh -60, Pf growth 96h 4.7µM
O=C(c1cccc([N+](=O)[O-])c1)c1cc2ccccc2o1	Pf growth 96h inconclusive
CN(Cc1ccc(C(C)(C)C)cc1)C(=O)c1ccc2c(=O)n3c(nc2c1)CCC3	Pf growth 48h 13.1µM, Pf growth 96h inconclusive (no result: Cycloheximide cs, Shiga toxin inh)
CN1CCN(/N=C/c2nc(-c3ccc(Cl)cc3)n3ccccc23)CC1	Cycloheximide cs 32, Shiga toxin inh 39
CCS(=O)(=O)c1nc(S(=O)(=O)c2ccc(C)cc2)c(N2CCCC2)s1	Pf growth 48h inconclusive, Pf growth 96h inconclusive
CC(C)(C)c1ccc(C(=O)N2CCN(Cc3cc(=O)n4nc(-c5ccccc5F)sc4n3)CC2)cc1	none (no result: Cycloheximide cs, Pf growth 48h, Pf growth 96h, Shiga toxin inh)
Cc1ccc(OC(=O)CCC(=O)N2CCc3ccccc32)cc1	none
CCOC(=O)c1sc2ncnc(N3CCN(C)CC3)c2c1C	none
COc1ccc(C(O)c2nc(/C=C/c3ccc(C(F)(F)F)cc3)cs2)cc1 (configuration not stated)	none (no result: Cycloheximide cs, Pf growth 48h, Pf growth 96h, Shiga toxin inh)
CCOc1cc(C2c3c(n[nH]c3C)C(=O)N2c2ccc(C)cc2)ccc1O (configuration not stated)	HCMV inh -81, Pf growth 96h inconclusive
Cc1cccc(C2c3[nH]c4ccccc4c3CCN2C(=O)c2ccc(=O)[nH]c2)n1 (configuration not stated)	Pf growth 48h inconclusive
COc1ccc(C(C)NC(=S)NC2CCCC2)cc1OC (configuration not stated)	Pf growth 48h 1.9µM, Pf growth 96h inconclusive
O=C(Cn1c(S(=O)(=O)Cc2ccccc2)nc2ccccc21)N1CCCCC1	HCMV inh inconclusive, Pf growth 96h inconclusive (no result: Pf growth 48h)
O=C(Cn1nnc(-c2ccc(C(F)(F)F)cc2)n1)NCCc1ccccc1	none (no result: Cycloheximide cs, Pf growth 48h, Pf growth 96h, Shiga toxin inh)
CCOc1cc(C(=O)OCC(=O)c2c[nH]c3ccccc23)ccc1OCC(=O)N1CCOCC1	Pf growth 48h inconclusive, Pf growth 96h inconclusive
COc1cccc(C(=O)Nc2sc(C(C)C)cc2C(N)=O)c1OC	Pf growth 48h inconclusive, Pf growth 96h 13µM
CCOC(=O)NCCOc1ccc(Oc2ccccc2)cc1	Cycloheximide cs 21, Shiga toxin inh 30 (no result: HCMV inh, Pf growth 48h, Pf growth 96h)
Cc1ccc(-c2cc(-c3coc4ccccc4c3=O)c3c(n2)-c2ccccc2OC3)cc1	none (no result: Cycloheximide cs, Pf growth 48h, Pf growth 96h, Shiga toxin inh)
Cc1c(NC(=O)CN(c2ccc(F)cc2)S(=O)(=O)c2ccccc2)c(=O)n(-c2ccccc2)n1C	Pf growth 96h inconclusive
O=C(CCCN1C(=O)S/C(=C\c2ccccc2)C1=O)NNC(=O)c1ccccc1O	HCMV inh -83
CCOc1ccc(-c2nc(N)ncc2-c2ccccc2)c(O)c1	Pf growth 48h inconclusive, Pf growth 96h inconclusive
COc1ccc(Cc2nnc(NC(=O)c3cccc([N+](=O)[O-])c3)s2)cc1	Cycloheximide cs 23
Cc1ccc(N2CCN(C3=NC(=O)/C(=C\c4cn[nH]c4-c4ccccc4)S3)CC2)cc1	HCMV inh inconclusive, Pf growth 48h 5.86µM, Pf growth 96h inconclusive
CN(C(=O)CSc1nnnn1-c1ccc(O)cc1)C1CCCCC1	none (no result: Cycloheximide cs, Pf growth 48h, Pf growth 96h, Shiga toxin inh)
